About 79,000 compounds went through this panel and 15% of them were active in at least one assay; those are over-represented in the sample as a whole. Active and inactive are the calls of the source. Rule as the data show it: active = growth inhibition above about 70%; inactive = the rest.
Assays:
[1] = NCI Yeast Anticancer Drug Screen. Data for the rad50 strain (AID 155);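 also: 0% = growth of vehicle-only cultures of the same strain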; conditions: S. cerevisiae rad50 strain growth inhibition; at 50.0 µM; active compounds read high
Outline: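 Genetically altered yeast (DNA repair pathway); compound treatment; growth inhibition vs vehicle ctrl.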

[2] = NCI Yeast Anticancer Drug Screen. Data for the mec2-1 strain (AID 157); conditions: S. cerevisiae mec2-1 strain, at 50.0 µM, active compounds read high
Outline: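 Readout is yeast growth inhibition, normalised to vehicle-treated controls, in the mec2-1 strain exposed to compound.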

[3] = NCI Yeast Anticancer Drug Screen. Data for the sgs1 mgt1 strain (AID 161);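 also: 0% = growth of cultures given vehicle only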; conditions: S. cerevisiae sgs1 mgt1 strain, at 50.0 µM, active compounds read high
Outline: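 Yeast cells carrying a defined DNA-repair defect were exposed to test compounds. Growth inhibition was measured relative to vehicle-treated controls.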

[4] = NCI Yeast Anticancer Drug Screen. Data for the cln2 rad14 strain (AID 165);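 also: 0% = growth equal to vehicle treated cultures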; conditions: S. cerevisiae cln2 rad14 strain, at 50.0 µM, active compounds read high
Outline: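 Relative to vehicle controls, growth inhibition of compound-treated cln2 rad14 yeast was recorded.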

[5] = NCI Yeast Anticancer Drug Screen. Data for the bub3 strain (AID 167); conditions: S. cerevisiae bub3 mutant strain, at 50.0 µM, active compounds read high
Outline: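 Yeast carrying a defined mutation is treated with each compound, and growth is compared with that of vehicle-exposed cells to give inhibition.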

[6] = NCI Yeast Anticancer Drug Screen. Data for the mlh1 rad18 strain (AID 175); conditions: S. cerevisiae mlh1 rad18 strain growth inhibition; at 50.0 µM; active compounds read high
Outline: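 Test agents were incubated with a yeast strain of defined genotype (DNA damage repair defect). Inhibition of growth was derived by comparison with vehicle-exposed cultures.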

Measured: growth inhibition

Cn1c(=O)c2conc2n(-c2ccc(Cl)cc2)c1=O
inactive: [1] 11.2% | [2] -0.1% | [3] -12.2% | [4] -19.9% | [5] 2.55% | [6] -3.25%

O=C(O)C1CC(Cl)C(Cl)CC1C(=O)O (centres undefined)
inactive: [1] -2.9% | [2] -27.1% | [3] 0.85% | [4] 0.2% | [5] -19.2% | [6] -5.1%

CC(C)(C)OC(=O)C(N)Cc1ccccc1 (centres undefined)
inactive: [1] -5.8% | [2] -6.6% | [3] 20.9% | [4] 0.35% | [5] 3.35% | [6] -22.6%

Cc1nc(-c2ccc([N+](=O)[O-])cc2)cn2c1nc1ccccc12
inactive: [1] -26.9% | [2] -33% | [3] -34.1% | [4] -67.6% | [5] -4.25% | [6] -17.8%

COc1cc2c(c(OC)c1OC)-c1ccc(OC)c(=O)cc1C(NC(=O)c1ccc(N=[N+]=[N-])cc1)CC2 (centres undefined)
inactive: [1] 51.4% | [3] 8.5% | [4] -4.7% | [5] -4.6%
active: [2] 74.8% | [6] 87.3%

Cn1c2nc(-[n+]3ccc(N4CCOCC4)cc3)nc-2c([O-])n(C)c1=O
inactive: [1] -20.8% | [2] 1.1% | [3] -17.9% | [4] -44.9% | [5] -10.8% | [6] -11.7%

O=C(c1ccccc1)c1c(O)c2ccccc2oc1=O
inactive: [1] -13.6% | [2] -24% | [3] -7.95% | [4] -16.8% | [5] -4.45% | [6] -4.5%

CC(C)NCC(O)COc1cccc2ccccc12 (centres undefined)
inactive: [1] 19.4% | [2] -32.2% | [3] 31.1% | [4] 20.6% | [5] 14.9% | [6] 11.1%

O=C(O)c1cnc2cccc([N+](=O)[O-])c2c1
inactive: [1] 2.5% | [2] 10.7% | [3] 0.2% | [4] -50.5% | [5] -22.2% | [6] 11.4%

O=C(O)CNCCO
inactive: [1] -0.35% | [2] 7.75% | [3] 6.65% | [4] 0% | [5] 22.2% | [6] -0.25%

O=C(CC(C(=O)c1cccs1)c1ccsc1)c1cccs1 (centres undefined)
inactive: [1] -23.8% | [2] -22.6% | [3] 0.85% | [4] 21% | [5] 25.8% | [6] -38.7%

O=CNCC1(c2ccccc2)CCNCC1
inactive: [1] 2.25% | [2] -3.25% | [3] 8.05% | [4] -1.7% | [5] 4.4% | [6] -4.6%

CCCn1c(CC)nc([N+](=O)[O-])c1Sc1ncn[nH]1
inactive: [1] -14.7% | [2] -23.1% | [3] -7.1% | [4] 9.1% | [5] -5.6% | [6] -11.5%

CCOC(=O)CC1CC(CN)(C(=O)OCC)CO1 (centres undefined)
inactive: [1] -21.6% | [2] 12.2% | [3] -6.9% | [4] 3.65% | [5] -0.4% | [6] -22.9%

O=C(Nc1ccc(S(=O)(=O)N2CCCCC2)cc1)OC(c1ccccc1)c1ccccc1
inactive: [1] 38.3% | [2] -6.6% | [3] 27.4% | [4] 15.9% | [5] -11.7% | [6] 6.05%

CCCCCCCCCCNCC(=O)O
inactive: [1] -11.1% | [2] -16.6% | [3] -1.65% | [4] -7.6% | [5] -1.6% | [6] -8.95%

O=C1NC=NC1c1ccccc1 (centres undefined)
inactive: [1] -2.25% | [2] -10.4% | [3] -9.9% | [4] -24.8% | [5] -3.65% | [6] -11.5%

CC(C)(C)c1ccc(C(O)(c2ccc(C(C)(C)C)cc2)c2ccc(C(C)(C)C)cc2)cc1
inactive: [1] 12.8% | [2] -3.85% | [3] -22.2% | [4] 8.25% | [5] -19.9% | [6] -34.3%

CSCCCO
inactive: [1] -12.8% | [2] -20.6% | [3] 10.5% | [4] -39.1% | [5] -2.45% | [6] -7.4%

O=C(O)c1[nH]c(=O)[nH]c(=O)c1CN1CCCCC1
inactive: [1] -39.8% | [2] -21.6% | [3] -15.1% | [4] -29.9% | [5] -23.4% | [6] -0.75%

COC(=O)CCC(N)C(=O)O (centres undefined)
inactive: [1] 10.2% | [2] -11.2% | [3] -7.15% | [4] -10.3% | [5] -24.9% | [6] -4.2%

COc1ccc(S(=O)(=O)O)cc1NS(=O)(=O)c1ccc(C)cc1
inactive: [1] -1.05% | [2] 18.9% | [3] 15.9% | [4] -12.2% | [5] 0.05% | [6] -2.1%

O=C(COc1ccc(Cl)c(Cl)c1)NCc1ccc(Cl)cc1
inactive: [1] 7.35% | [2] 13.2% | [3] 0.1% | [4] 5.3% | [5] 29.3% | [6] 49.5%

CCc1cccc(CC)c1NC(=O)/C=C/C(=O)O
inactive: [1] -12.6% | [2] 3.45% | [3] -4.75% | [4] -46.6% | [5] -4.2% | [6] 4.1%

O=C1CCC2=NCc3c(ccc4ccccc34)N12
inactive: [1] 4.7% | [2] -0.85% | [3] -12.9% | [4] -42.9% | [5] -12.3% | [6] -4%

c1ccc2c(c1)N=C(NNC1=Nc3ccccc3SC1)CS2
inactive: [1] 2.35% | [2] -2.85% | [3] 2.4% | [4] -0.55% | [5] 1.25% | [6] 0.65%

O=C(CC(=O)n1nc(-c2ccccc2)c(N=Nc2ccc([N+](=O)[O-])cc2)c1-c1ccccc1)Nc1ccc(Cl)cc1
inactive: [1] 35.6% | [2] 3.1% | [3] 52% | [4] 17.4% | [5] 53% | [6] 23.9%

CN(C)C(=S)Oc1cc(Cl)c(Cl)cc1Cl
active: [1] 86.1% | [2] 95.6% | [3] 91.3% | [4] 81.8% | [5] 91.3% | [6] 96%

NCCCCCCCCCCC(=O)O
inactive: [1] -7.25% | [2] -7.6% | [3] -10.7% | [4] -11.2% | [5] -5.9% | [6] -2.8%

CCOC(=O)C1(C(C)C)OC2(O)C3CCCN3C(=O)C(C(C)C)N2C1=O (centres undefined)
inactive: [1] 8.45% | [2] 10.5% | [3] -3% | [4] 20.3% | [5] 8.8% | [6] 17.4%

Nc1c(Cl)ncnc1NCCCCCO
inactive: [1] -5.35% | [2] -4% | [3] -8.75% | [4] -23.7% | [5] -6.95% | [6] -1.95%

C/C=C(\C)CCC(C)(O)CC (centres undefined)
inactive: [1] 2.2% | [2] -15.6% | [3] 7.45% | [4] 3% | [5] -22.4% | [6] 14.1%

COc1ccc(C2OC(C)C(C)O2)cc1 (centres undefined)
inactive: [1] -9.3% | [2] 10.4% | [3] -1.5% | [4] -42.6% | [5] -8.35% | [6] -8%

Cc1cccnc1N
inactive: [1] -9.4% | [2] -31.6% | [3] 5.3% | [4] -11.6% | [5] -1.15% | [6] 14.7%

CSc1nc(SC)c2nc(SC)n(-c3ccccc3)c2n1
inactive: [1] -2.7% | [2] -16.1% | [3] 7.85% | [4] -10.3% | [5] 3.85% | [6] -2.75%

O/N=C1\CC2(N3CCOCC3)CCC1(c1ccccc1)CC2
inactive: [1] 11.5% | [2] -12.3% | [3] 54.1% | [4] 20.9% | [5] 38% | [6] 11.9%

N=C(N)SCc1cccc2ccc3cccc(CSC(=N)N)c3c12
inactive: [1] 4.05% | [2] 8.5% | [3] 17.4% | [4] -3.1% | [5] 2.6% | [6] 30.9%

Cc1cccc2c1ccc1ccccc12
inactive: [1] 5.55% | [2] 6% | [3] -5.45% | [4] -9% | [5] -9.65% | [6] 9.5%

COC(=O)[C@H]1N[C@@H](C(=O)OC)C23CCC[C@H]2CC[C@]1(C(OC)OC)C3
inactive: [1] -3.5% | [2] 2.25% | [3] 14.4% | [4] -3.8% | [5] -0.65% | [6] -16.1%

O=C1c2ccccc2-c2cc(F)ccc21
inactive: [1] 18.3% | [2] -10.4% | [3] -7.4% | [4] -6.25% | [5] 17.6% | [6] -0.1%

CC(=O)OCC(OC(C)=O)C1OC(OCc2ccccc2)C(OC(C)=O)C(OC(C)=O)C1OC(C)=O (centres undefined)
inactive: [1] -10.1% | [2] -4.2% | [3] -17.6% | [4] 44% | [5] -3% | [6] -5.85%

Cc1ccccc1-n1c(C)nc2cc(NCC(=O)c3ccccc3)ccc2c1=O
inactive: [1] 32.9% | [2] -9.8% | [3] -2.3% | [4] -0.5% | [5] -1.6% | [6] 4%

O=[N+]([O-])c1ccccc1S(=O)(=O)c1cc(Cl)cc2c1NCCC2
inactive: [1] 16.8% | [2] 0.15% | [3] 26.8% | [4] 9.15% | [5] 38.8% | [6] 30.9%

O=C(Nc1ccc(Br)cc1)C(=O)C(C(=O)c1ccc(Cl)c(Cl)c1)C1OC(=O)c2ccccc21 (centres undefined)
inactive: [1] 59.1% | [2] 42.5% | [3] 36.6% | [4] 64.5% | [5] 47.3% | [6] 36.7%

Reference: PubChem BioAssay (NCI)
